The panel holds about 83,000 compounds, 20% with a hit somewhere; the sample as a whole holds those more often.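 Cells were grown in 96-well plates and exposed to the test compound at a single concentration for 48 hours; results are reported as percent growth, with values below 10 considered active.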 Values without a mark were called inactive. Calls of active or inactive are those of the source.

Some test systems named below: K-562 leukemia; MALME-3M melanoma; MDA-MB-231 breast; RXF 393 renal; SF-268 CNS; SF-295 CNS; SF-539 CNS; UACC-257 melanoma; M14 melanoma; HT29 colon; SNB-75 CNS; SNB-19 CNS; U251 CNS; PC-3 prostate; SK-MEL-5 melanoma; UACC-62 melanoma; LOX IMVI melanoma; SK-MEL-28 melanoma; SK-MEL-2 melanoma; HCT-15 colon.
Common to all, as to assay: NCI-60 one-dose screen, 48 h (100 = growth as untreated, 0 = no growth, -100 = all killed)
What all share (conditions): 10 µM unless noted

In the case of `Cc1ccc2c(c1)C(=O)/C(=C/c1ncc([N+](=O)[O-])n1C)O2`, the growth with K-562 leukemia was 0.705% (active); in the assay with MALME-3M melanoma, -46.7% (active); in the assay with MDA-MB-231 breast, -40.1% (active); in the assay with RXF 393 renal, -57.7% (active); in the assay on SF-268 CNS, -31.9% (active); in the assay on SF-295 CNS, 18%. Moreover, the growth was 39.1% in the assay on SF-539 CNS; -34.6% (active) in the assay with UACC-257 melanoma; -55.8% (active) with M14 melanoma; -19.8% (active) in the assay with HT29 colon; 73.8% in the assay with SNB-75 CNS; 11.8% with SNB-19 CNS. Also, the growth was -19% (active) in the assay with U251 CNS; -2.93% (active) in the assay with PC-3 prostate; -38.5% (active) with SK-MEL-5 melanoma; -13% (active) in the assay with UACC-62 melanoma; -3.36% (active) in the assay with LOX IMVI melanoma; -17.2% (active) with SK-MEL-28 melanoma. Further, the growth in the assay with SK-MEL-2 melanoma was -57.8% (active).

On to `CCC(CC)NCCCCCNc1cc(OC)cc2cccnc12`, for which the growth with K-562 leukemia was 85.1%; in the assay with MALME-3M melanoma it was 119%; in the assay on MDA-MB-231 breast, 83.9%; in the assay with RXF 393 renal it was 88.1%; with SF-268 CNS, 85.3%; in the assay on SF-295 CNS it was 113%. Besides, the growth is 92% in the assay with SF-539 CNS; 101% with UACC-257 melanoma; 92.6% in the assay with HCT-15 colon; 77.3% in the assay on HT29 colon; 73.4% in the assay with SNB-75 CNS; 91.1% in the assay on SNB-19 CNS. Further, the growth in the assay on U251 CNS was 86.5%; with PC-3 prostate it was 97.3%; in the assay on SK-MEL-5 melanoma, 95.4%; in the assay on UACC-62 melanoma, 94.4%; in the assay with LOX IMVI melanoma, 86.3%; in the assay on SK-MEL-28 melanoma, 108%. The growth in the assay with SK-MEL-2 melanoma is 79.8%.

`CN(C)c1ccc2[nH]c3c(C(N)=O)cc(=O)c(=O)c=3oc2c1`: the growth in the assay with K-562 leukemia is 7.27% (active); with MALME-3M melanoma, 87.7%; in the assay with MDA-MB-231 breast, 62.6%; in the assay with RXF 393 renal it was 52.1%; in the assay on SF-268 CNS, 79.8%; with SF-295 CNS it was 78.9%. The growth is 7.15% (active) in the assay on SF-539 CNS; 91% with UACC-257 melanoma; 61.5% in the assay with M14 melanoma; 127% with HT29 colon; 52.7% in the assay on SNB-75 CNS; 74.4% in the assay on SNB-19 CNS. In addition, the growth in the assay on U251 CNS was 35.4%; in the assay with PC-3 prostate it was 59.3%; in the assay on UACC-62 melanoma, 62.6%; with LOX IMVI melanoma, 8.85% (active); in the assay on SK-MEL-28 melanoma, 85.8%; with SK-MEL-2 melanoma it was 85.4%.

As to `O=C1/C(=C/c2ccc([N+](=O)[O-])o2)Oc2ccc(Cl)cc21`, the growth in the assay with K-562 leukemia was -30.1% (active); with MALME-3M melanoma, -45.6% (active); in the assay on MDA-MB-231 breast, -61.9% (active); in the assay with RXF 393 renal it was -72.2% (active); in the assay with SF-268 CNS, -52% (active); with SF-295 CNS, 103%. In addition, the growth with SF-539 CNS is -25.6% (active); with UACC-257 melanoma it was -2.07% (active); in the assay on M14 melanoma, -18.8% (active); in the assay on HT29 colon it was -15.3% (active); in the assay with SNB-75 CNS, 66.5%; in the assay with SNB-19 CNS it was 91.9%. Also, the growth is 50.2% with U251 CNS; -5.46% (active) in the assay with PC-3 prostate; 18.4% in the assay on SK-MEL-5 melanoma; -89% (active) in the assay with UACC-62 melanoma; -61.8% (active) in the assay on LOX IMVI melanoma; 11.2% in the assay on SK-MEL-28 melanoma. Also, the growth in the assay on SK-MEL-2 melanoma is -45.6% (active).

On to `COc1cccc2c1C(=O)c1c(O)c3c(c(O)c1C2=O)C[C@@](O)(/C(C)=N/NC(=O)c1cccc([N+](=O)[O-])c1)C[C@@H]3OC1CC(N)C(O)C(C)O1` (stereo not given in full), for which the growth is -75.7% (active) in the assay on K-562 leukemia; -93.6% (active) in the assay with MALME-3M melanoma; -5.42% (active) with MDA-MB-231 breast; -64.9% (active) in the assay on RXF 393 renal; -20% (active) with SF-268 CNS; -38.5% (active) in the assay on SF-295 CNS. For the same molecule, the growth in the assay with SF-539 CNS is -25.7% (active); in the assay with UACC-257 melanoma, -37.4% (active); in the assay on M14 melanoma it was -43.8% (active); in the assay on HT29 colon, -53.7% (active); in the assay on SNB-75 CNS it was -34.2% (active); in the assay with SNB-19 CNS, -20.8% (active). The growth in the assay on U251 CNS was -29% (active); in the assay with PC-3 prostate, -35% (active); with SK-MEL-5 melanoma, -100% (active); with UACC-62 melanoma it was -93.9% (active); with LOX IMVI melanoma, -33.3% (active); in the assay on SK-MEL-28 melanoma, -66.7% (active). Further, the growth in the assay with SK-MEL-2 melanoma is -73.6% (active).

For `CCOC(=O)c1c2c(c(C)n1Cc1ccccc1)-c1nc(N)ncc1CC2`, the growth is 94.2% in the assay with K-562 leukemia; 168% with MALME-3M melanoma; 79.3% in the assay on MDA-MB-231 breast; 120% in the assay on RXF 393 renal; 104% with SF-268 CNS; 229% in the assay with SF-295 CNS. For the same molecule, the growth was 103% in the assay with SF-539 CNS; 144% in the assay with UACC-257 melanoma; 111% in the assay on M14 melanoma; 115% with HT29 colon; 90.3% in the assay with SNB-75 CNS; 101% in the assay with SNB-19 CNS. Besides, the growth in the assay on U251 CNS was 106%; with SK-MEL-5 melanoma, 105%; in the assay on UACC-62 melanoma, 77.2%; with LOX IMVI melanoma, 92.6%; in the assay on SK-MEL-28 melanoma, 128%; in the assay with SK-MEL-2 melanoma, 125%.

`CC(NC(=O)C(C)Oc1ccc(Cl)cc1Cl)C(=O)O` (stereo not given): the growth in the assay with K-562 leukemia was 135%; in the assay on MALME-3M melanoma it was 98.6%; in the assay with MDA-MB-231 breast it was 96.8%; in the assay with RXF 393 renal, 120%; in the assay on SF-268 CNS it was 102%; in the assay on SF-295 CNS, 97.8%. In addition, the growth was 102% in the assay with SF-539 CNS; 94.6% in the assay with UACC-257 melanoma; 92.2% with M14 melanoma; 96.2% in the assay on SNB-19 CNS; 105% with U251 CNS; 102% with PC-3 prostate. Also, the growth in the assay with SK-MEL-5 melanoma is 101%; in the assay on UACC-62 melanoma, 91.7%; in the assay with SK-MEL-28 melanoma, 113%; with SK-MEL-2 melanoma it was 97.4%.

`c1csc([C@@H]2C[C@@H]3Cc4ccc5ccccc5c4N2O3)c1`: the growth in the assay on K-562 leukemia was 93.2%; with MALME-3M melanoma, 86.4%; in the assay on MDA-MB-231 breast, 89.1%; in the assay on RXF 393 renal, 104%; with SF-268 CNS it was 108%; in the assay on SF-295 CNS it was 109%. Moreover, the growth is 90.5% with SF-539 CNS; 98.7% with UACC-257 melanoma; 99.7% with M14 melanoma; 93.7% with HCT-15 colon; 87.1% with SNB-75 CNS; 97.5% in the assay on SNB-19 CNS. Besides, the growth with U251 CNS was 96.8%; in the assay on SK-MEL-5 melanoma, 101%; in the assay with UACC-62 melanoma, 79.7%; in the assay with LOX IMVI melanoma, 98.9%; in the assay on SK-MEL-28 melanoma it was 103%.

The values are drawn from PubChem BioAssay (NCI).
